Assay results: PubChem BioAssay (EPA / NIEHS)
Results filed as inconclusive are left out. Active and inactive are the calls of the source. The calls were made as follows: active = hit-call score of the fitted dose curve at least 0.9, where 1 is the maximum; inconclusive = response in the unintended direction; inactive = score below 0.9.

Key:
[1] = target: Cellular tumor antigen p53 (Homo sapiens) (UniProt P04637); test: TOX21_p53_BLA_p2_ratio: Tox21 HCT-116 p53 Agonism Beta-lactamase Assay, Ratio, Phase 2 (AID 2283592)
Sequence of Cellular tumor antigen p53 (Homo sapiens) (P04637 whole entry, looked up): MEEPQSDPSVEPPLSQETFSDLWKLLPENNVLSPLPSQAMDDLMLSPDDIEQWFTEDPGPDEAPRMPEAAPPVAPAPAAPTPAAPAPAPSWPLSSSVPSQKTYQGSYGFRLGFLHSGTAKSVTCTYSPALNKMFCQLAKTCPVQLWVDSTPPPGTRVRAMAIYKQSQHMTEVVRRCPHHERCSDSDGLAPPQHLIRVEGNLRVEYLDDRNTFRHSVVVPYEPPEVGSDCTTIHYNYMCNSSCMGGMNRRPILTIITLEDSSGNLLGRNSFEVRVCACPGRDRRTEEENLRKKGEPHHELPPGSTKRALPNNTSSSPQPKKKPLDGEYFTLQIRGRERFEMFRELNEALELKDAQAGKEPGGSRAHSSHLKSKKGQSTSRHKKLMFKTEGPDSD
Method in brief: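 HCT116 p53-bla; 4000 cells/well; 5 h pre-incubation; cpd in DMSO, 217-fold dilution; 16 h 37C/5% CO2; CCF4-AM 2 h RT; Ex 405, Em 460/530 ratio; DMSO = baseline; positive fitting direction.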

[2] = target: Cellular tumor antigen p53 (Homo sapiens) (UniProt P04637); test: TOX21_p53_BLA_p3_ratio: Tox21 HCT-116 p53 Agonism Beta-lactamase Assay, Ratio, Phase 3 (AID 2283596)
Method in brief: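 HCT116 p53-bla cells (4000/well) given compound in DMSO (217-fold dilution) after 5 h, incubated 16 h at 37C. CCF4-AM substrate 2 h at room temperature; 460/530 nm emission ratio, gain fitted against DMSO.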

[3] = target: Cellular tumor antigen p53 (Homo sapiens) (UniProt P04637); test: TOX21_p53_BLA_p5_ratio: Tox21 HCT-116 p53 Agonism Beta-lactamase Assay, Ratio, Phase 5 (AID 2283599)
Method in brief: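 Beta-lactamase reporter ratio (blue 460 nm over green 530 nm, 405 nm excitation) after 2 h CCF4-AM loading, in HCT-116 cells exposed 16 h at 37 C to compounds pinned at 217-fold dilution. Increases relative to DMSO baseline scored.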

[4] = ATG_XTT_Cytotoxicity: Cytotoxicity Assessment in the Attagene TRANS-FACTORIAL HepG2 Assay (AID 2283584)
Method in brief: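 Cells: human HepG2, transiently transfected with MRTU reporter constructs. Exposure 24 h. Readout: XTT, cell number. Baseline/neg ctrl DMSO; loss-of-signal scored.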

[5] = system: Thyroperoxidase (TPO), gene 54314; test: CCTE_Simmons_AUR_rTPO: CCTE's Amplex UltraRed Assay for Thyroperoxidase (TPO) Inhibition, Simmons Lab (AID 2283662)
Method in brief: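 Cell-free peroxidase activity assay using rat thyroid gland microsomes with excess H2O2 (300 uM) and 25 uM Amplex UltraRed. Compounds tested from 5 nM to 87.5 uM; fluorescence measured after 30 min at 37C, analysed relative to DMSO baseline.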

[6] = TOX21_p53_BLA_p2_viability: Viability Assessment in the Tox21 HCT-116 p53 Agonism Beta-lactamase Assay, Phase 2 (AID 2283591);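 also: compound exposure lasted 16 h at 37 °C; actives lower the ATP signal meaning cytotoxicity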
Method in brief: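 Cytotoxicity readout: CellTiter-Glo ATP luminescence, 30 min at room temperature, after the beta-lactamase read. Cells were HCT116 exposed 16 h at 37C to compounds pin-transferred at 217-fold dilution from DMSO stocks.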

[7] = TOX21_p53_BLA_p3_viability: Viability Assessment in the Tox21 HCT-116 p53 Agonism Beta-lactamase Assay, Phase 3 (AID 2283593);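 also: cells exposed to compound for 16 h before reading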
Method in brief: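 Cellular ATP was quantified by CellTiter-Glo luminescence, read after 30 min at room temperature. Beforehand, HCT116 cells (4000/well) received compound 5 h post-seeding, 217-fold diluted from DMSO, then incubated 16 h at 37C.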

[8] = TOX21_p53_BLA_p4_viability: Viability Assessment in the Tox21 HCT-116 p53 Agonism Beta-lactamase Assay, Phase 4 (AID 2283597);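 also: hits lower the luminescence signal meaning cytotoxicity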
Method in brief: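 Cells plated, 5 h pre-incubation; DMSO compounds pinned (217-fold dilution); 16 h, 37C/5% CO2; CCF4-AM 2 h RT; CellTiter-Glo 30 min RT; luminescence read.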

Measured: outcome

CCCCOC(=O)[C@H](C)O
inactive: [1] | [2] | [3]

O=c1cccc[nH]1
inactive: [4] | [5]

CN(N=O)C(=O)N[C@@H]1[C@@H](O)[C@H](O)[C@@H](CO)O[C@@H]1O
inactive: [6] | [1] | [7] | [2] | [8] | [3]
